Most compounds without a hit are left out; they make up all but 32% or so of the library.
CYP2C9 act = activators of human CYP2C9; P11712; recombinant CYP2C9, luciferin-H conversion, luminescence; stronger effect = higher value; factor 1 = untreated enzyme, 0 = blocked; activation factor at 5 µM; hit rate 1.4% among 96,000;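 active means activation factor of 2 or more for CYP2C9 at a 5 µM dose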
PostGolgi ctrl = inhibits growth of the yeast control strain. inhibition, % at 10 µM. efflux-deficient yeast background strain, growth absorbance A615, 16 h. hit rate 5% among 98,000
CYP2C19 inh = inhibitors of human CYP2C19 | P33261 | AID 778 | hit rate 21% among 96,000 | inhibition, % at 5 µM | CYP2C19 Supersomes, luciferin-H EGE luminescence, 30 min;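 active means CYP2C19 inhibition above a set limit at 5 µM in the primary screen, cut at about 50% in these data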
Target sequence (P33261 whole entry, looked up): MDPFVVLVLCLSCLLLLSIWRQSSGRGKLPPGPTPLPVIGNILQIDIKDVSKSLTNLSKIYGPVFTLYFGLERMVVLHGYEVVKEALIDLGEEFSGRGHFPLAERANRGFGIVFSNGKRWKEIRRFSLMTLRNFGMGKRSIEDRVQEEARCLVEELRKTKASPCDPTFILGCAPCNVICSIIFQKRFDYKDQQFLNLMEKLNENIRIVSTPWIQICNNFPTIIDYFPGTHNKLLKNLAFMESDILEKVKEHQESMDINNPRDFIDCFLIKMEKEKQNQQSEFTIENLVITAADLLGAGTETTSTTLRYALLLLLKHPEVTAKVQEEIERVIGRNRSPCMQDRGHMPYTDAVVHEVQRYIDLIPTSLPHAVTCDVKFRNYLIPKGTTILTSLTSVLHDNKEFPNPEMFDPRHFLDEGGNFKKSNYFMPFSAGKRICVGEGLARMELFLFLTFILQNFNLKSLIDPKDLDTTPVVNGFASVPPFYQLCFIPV
PostGolgi yeast = growth inhibition of a yeast mutant, post-Golgi transport screen | inhibition, % at 10 µM | post-Golgi transport phenotypic cell assay | hit rate 0.9% among 98,000;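 further: yeast cells grown in 1536-well plates; yeast grown about 18 h at 30C before absorbance read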
CYP2C19 activ = increases human CYP2C19 enzyme activity. P33261. recombinant CYP2C19, luciferin-H EGE luminescence; stronger effect = higher value; 0 = fully inhibited enzyme, 1 = untreated enzyme. activation factor at 5 µM. 96,000 tested, under 10 active;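 active means activation factor of at least 2 at 5 µM in the primary screen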
CYP2C9 inhib = inhibitors of human CYP2C9. P11712. CYP2C9 Supersomes, luciferin-H conversion, luminescence. inhibition, % at 5 µM. hit rate 20% among 96,000;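 active means blocking of liver enzyme CYP2C9 beyond about 50% at 5 µM, limit read from the data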
Of the large screens only hits and unclear results are named; the others gave an inactive call. Unless noted, no stated cut-off is given here; in the data, active means inhibition above about 30%; inactive means the rest.

CCCCc1ccc(CC2S/C(=C(\C#N)C(=O)N3CCOCC3)N(c3ccccc3)C2=O)cc1 (stereo unspecified)	PostGolgi ctrl 37
COc1cc(NC(=O)c2ccccc2)cc(OC)c1	none (no result: PostGolgi ctrl, PostGolgi yeast)
Cc1ccc(NC(=O)CN2C(=O)S/C(=C\c3cccn3C)C2=O)cc1	CYP2C9 inhib 76
COCCCNC(=O)c1cccc(OC)c1OC	CYP2C19 inh 56.5
O=C(C1CCCN(S(=O)(=O)c2cnc[nH]2)C1)N(CCc1ccccc1)Cc1ccccc1 (stereo unspecified)	CYP2C19 inh 73.6
CCOc1ccccc1C1C(C#N)=C(N)SC(N)=C1C#N	CYP2C19 inh 51.5
Cc1cc(NC(=O)c2cc(CC(C)C)on2)n(-c2ccccc2)n1	none (no result: CYP2C9 act, CYP2C19 inh, CYP2C19 activ, CYP2C9 inhib)
O=C(NC1CCCCC1)C(c1ccncc1)N(Cc1ccccc1)C(=O)c1ccc(-c2ccccc2)[nH]1 (stereo unspecified)	CYP2C19 inh 92.9, CYP2C9 inhib 95.0
CC1CCN(c2oc(Cc3cccc4ccccc34)nc2C#N)CC1	CYP2C19 inh 93.2, CYP2C9 inhib 76.3
CCc1ccc(S(=O)(=O)NC(CC(=O)O)c2ccccc2)cc1 (stereo unspecified)	none
Clc1cccc(Cl)c1CSc1nnc(-c2sccc2-n2cccc2)o1	none
CCN(CC)C(=O)CSc1ncnc2c(-c3cccs3)nsc12	none
CC(C)NC(=O)c1nc2ccccc2s1	none
S=C(c1ccc(-c2cc(Cl)ccc2Cl)o1)N1CCOCC1	none
CC(=O)Nc1ccc(S(=O)(=O)N(Cc2ccccc2)C(C)C)cc1	CYP2C19 inh 52, CYP2C9 inhib 67
CCN(CC)C(=O)c1sc2nc(N3CCOCC3)c3c(c2c1N)CCCC3	CYP2C9 inhib 52
CCCN=C(C)c1c(-c2ccccc2)[nH]n(-c2nc3ccccc3s2)c1=O	PostGolgi ctrl 32
Cn1c(CN2CCCC2)nc2cc(NC(=O)C3CCCCC3)ccc21	none
COc1ccc(CCNC(=O)CCN2C(=O)COc3ccccc32)cc1OC	CYP2C19 inh 82.1
O=C(Nc1ccc(N2CCCCC2)c(Cl)c1)c1ncn[nH]1	none
CCCCNC(=O)NCC(=O)Nc1ccc(F)c(F)c1	none
COc1ccc(C(=O)Nn2c(SCc3ccc([N+](=O)[O-])cc3)nc3ccccc3c2=O)cc1	CYP2C9 inhib 84
Cc1nn(C)c(C(=O)Nc2ccn(Cc3ccccc3F)n2)c1[N+](=O)[O-]	none
CCOC(=O)C1=C(c2ccccc2)OC(N)=C(C#N)C1c1ccc(Cl)s1 (stereo unspecified)	none
Cc1ccc(SCc2nc3ccccc3n2CC(=O)Nc2ccccc2)cc1	CYP2C19 inh 57, CYP2C9 inhib 84
N#Cc1ccc(COc2ccc(CCO)cc2-n2nc3ccccc3n2)cc1	CYP2C19 inh 52.6, CYP2C9 inhib 89.1
Cc1cc(Cl)c(S(=O)(=O)N2CCCC2)cc1OCC(=O)NC1CCCCC1	CYP2C19 inh 95, CYP2C9 inhib 77
Cc1cccc(-c2nnc3n2N=C(c2ccccc2)CS3)c1	PostGolgi ctrl 38
c1ccc(-c2nn3c(-c4ccco4)nnc3s2)nc1	none
N#Cc1cc(-c2ccccc2)nnc1Sc1ccc(Cl)cc1	none
CCc1ccc(C2(C)SC(NC(C)=O)=NN2C(C)=O)cc1 (stereo unspecified)	CYP2C19 inh 71
Cc1c(Cl)cccc1-n1ccnc1SCC(=O)O	CYP2C9 inhib 67
CCOCC(=O)Nc1nnc(SCCOC)s1	CYP2C9 inhib 51
Cc1ccc(C(=O)c2ccc(C(F)(F)F)cc2)cc1	none
Cc1ccc(S(=O)(=O)N2CCN(S(=O)(=O)c3ccc(C)cc3)C2)cc1	CYP2C9 inhib 67.9
O=C(NCC1CCN(c2ccc(S(=O)(=O)N3CCOCC3)cc2)CC1)c1cccc(Cl)c1	none
O=C(Nc1ccccc1C(=O)Nc1ccc2c(c1)OCO2)c1cccs1	none
Cc1ccc2c(c1)N(C(C)C(=O)NCCc1ccccc1)C(=O)CO2 (stereo unspecified)	CYP2C19 inh 97.2
COc1ccccc1C(=O)NCCN1CCN(C(=O)c2ccccc2OC)CC1	none
Cc1ccc(C(=O)OCC(=O)Nc2sc3c(c2C#N)CCCC3)cc1NC(=O)c1ccco1	CYP2C9 inhib 91
O=C(CN(Cc1ccccc1F)C(=O)Cn1nnc(-c2cccs2)n1)NC1CCCCC1	none
O=C(c1ccc(N2C(=O)C3CC=C(Cl)CC3C2=O)cc1)N1CCCCC1 (stereo unspecified)	none
Cn1ncc(Cl)c1C(=O)N1CCCc2ccccc21	CYP2C19 inh 54, CYP2C9 inhib 63
CCCCC(NC(=O)c1ccccc1)C(=O)OCC(=O)N1c2ccccc2Sc2ccccc21 (stereo unspecified)	CYP2C9 inhib 94
Cc1[nH]nc2c1/C(=N\O)CC(C)(C)C2	PostGolgi ctrl 39, CYP2C19 inh 51
O=C(c1ccc(NC(=O)C2(c3ccccc3)CCOCC2)cc1)N1CCOCC1	none
Cc1cc(N2CCOCC2)c(F)cc1C(=O)c1ccccc1	CYP2C19 inh 59.0 (no result: PostGolgi yeast)
Cc1ccc(C)c(NC(=O)CSc2n[nH]c(-c3ccncc3)n2)c1	CYP2C19 inh 66.1, CYP2C9 inhib 95.8
O=C(NC1CCCCC1)c1cccc(S(=O)(=O)N2CCOCC2)c1	none
Fc1ccc2c(c1)C(c1ccc(N3CCOCC3)cc1)=NNC(c1cccs1)=N2	PostGolgi ctrl 36, CYP2C19 inh 90, CYP2C9 inhib 84
CCOC(=O)N1CCN(C(=O)CCSCCc2ccncc2)CC1	CYP2C19 inh 62.6
Cc1cccc(NC(=S)NN2CCN(C)CC2)c1	none
COc1ccc(-c2nnn(CC(=O)N(CC(=O)NCCC(C)C)c3ccccc3)n2)cc1OC	none
Cc1ccc2cccc(OC(=O)c3ccc4c(c3)OCCO4)c2n1	none
CC(C)Nc1nnc(SCC(=O)c2c(N)n(Cc3ccccc3)c(=O)n(C)c2=O)s1	CYP2C9 inhib 58.2
COc1cccc(-c2nc(-c3ccc(NC(=O)c4ccncc4)cc3)no2)c1	none
CCOC(=O)C1CCN(S(=O)(=O)c2c(C)n[nH]c2C)CC1	CYP2C19 inh 87.8, CYP2C9 inhib 89.5
O=S(=O)(c1ccccc1)c1cnc(-c2cccnc2)nc1-c1ccc(Cl)cc1Cl	none
COc1cc(OC)cc(C(=O)NC2CCN(Cc3nnnn3Cc3cccs3)CC2)c1	none
